Assay results reported in PubChem BioAssay AID1159580 (chemical genetic matrix, 2015).
Among all 5,500 compounds or so, about 2,000 (36%) were called active. Inconclusive results (about 18%) are left out. No stated cut-off is given here; in the data, active means normalized growth mostly below about 0.91 (no sharp cut-off); inconclusive means no clear call, values can overlap the other calls; inactive means mostly above about 0.92. The list shows a part of the results.

Assay: chemical genetic growth profiling, strain panel (AID 1159580);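 further: tested at 20 µM; growth read once vehicle control cultures reached saturation at 30 °C; 1 = growth at the plate median or of vehicle wells; lower values mean less growth of the strain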
Conditions: S. cerevisiae deletion strains, growth OD
[1] = locus YAR019C, strain CDC15, hits give low values
[2] = locus YBL105C, strain PKC1, hits give low values
[3] = locus YBR135W, strain CKS1, hits give low values
[4] = locus YBR136W, strain MEC1, hits give low values
[5] = locus YBR160W, strain CDC28, hits give low values
[6] = locus YDL017W, strain CDC7, hits give low values
[7] = locus YDL028C, strain MPS1, hits give low values
[8] = locus YDL101C, strain DUN1, hits give low values
[9] = locus YDL108W, strain KIN28, hits give low values
[10] = locus YDL132W, strain cdc53, hits give low values
[11] = locus YDL214C, strain PRR2, hits give low values
[12] = locus YDR052C, strain DBF4, hits give low values
[13] = locus YDR054C, strain cdc34, hits give low values
[14] = locus YDR226W, strain ADK1, hits give low values
[15] = locus YDR477W, strain SNF1, hits give low values
[16] = locus YER123W, strain YCK3, hits give low values
[17] = locus YER133W, strain GLC7, hits give low values
[18] = locus YFL009W, strain cdc4, hits give low values
[19] = locus YFL029C, strain CAK1, hits give low values
[20] = locus YFR003C, strain YPI1, hits give low values
[21] = locus YFR019W, strain FAB1, hits give low values
[22] = locus YFR028C, strain CDC14, hits give low values
[23] = locus YGR040W, strain KSS1, hits give low values
[24] = locus YGR052W, strain FMP48, hits give low values
[25] = locus YGR092W, strain DBF2, hits give low values
[26] = locus YHR030C, strain SLT2, hits give low values
[27] = locus YHR079C, strain IRE1, hits give low values
[28] = locus YHR082C, strain KSP1, hits give low values
[29] = locus YHR205W, strain SCH9, hits give low values
[30] = locus YIL147C, strain SLN1, hits give low values
[31] = locus YJL095W, strain BCK1, hits give low values
[32] = locus YJL128C, strain PBS2, hits give low values
[33] = locus YJL157C, strain FAR1, hits give low values
[34] = locus YJR016C, strain ILV3, hits give low values
[35] = locus YJR066W, strain TOR1 (second series), hits give low values
[36] = locus YJR066W, strain TOR1, hits give low values
[37] = locus YKL048C, strain ELM1, hits give low values
[38] = locus YKL067W, strain YNK1, hits give low values
[39] = locus YKL101W, strain HSL1, hits give low values
[40] = locus YKL193C, strain SDS22, hits give low values
[41] = locus YKL203C, strain TOR2, hits give low values
[42] = locus YLR113W, strain HOG1, hits give low values
[43] = locus YLR133W, strain CKI1, hits give low values
[44] = locus YLR403W, strain SFP1, hits give low values
[45] = locus YML070W, strain DAK1, hits give low values
[46] = locus YMR001C, strain CDC5, hits give low values
[47] = locus YMR205C, strain PFK2 (second series), hits give low values
[48] = locus YMR277W, strain FCP1, hits give low values
[49] = locus YNL006W, strain LST8, hits give low values
[50] = locus YNL020C, strain ARK1, hits give low values
[51] = locus YNL161W, strain CBK1, hits give low values
[52] = locus YNL183C, strain NPR1, hits give low values
[53] = locus YNL207W, strain RIO2, hits give low values
[54] = locus YNL222W, strain SSU72, hits give low values
[55] = locus YNL307C, strain MCK1 (second series), hits give low values
[56] = locus YOL078W, strain AVO1, hits give low values
[57] = locus YOL136C, strain PFK27, hits give low values
[58] = locus YOR061W, strain CKA2, hits give low values
[59] = locus YOR119C, strain RIO1, hits give low values
[60] = locus YOR231W, strain MKK1, hits give low values
[61] = locus YOR329C, strain SCD5, hits give low values
[62] = locus YPL031C, strain PHO85, hits give low values
[63] = locus YPL153C, strain RAD53, hits give low values
[64] = locus YPL204W, strain HRR25, hits give low values
[65] = locus YPL209C, strain IPL1, hits give low values
[66] = locus YPL256C, strain CLN2, hits give low values
[67] = locus YPR025C, strain CCL1, hits give low values
[68] = locus YPR106W, strain ISR1, hits give low values
[69] = locus YPR111W, strain DBF20, hits give low values
[70] = strain NNK1, hits give low values
[71] = strain TSCII, hits give low values

Measured: normalized growth

Cn1nccc1-c1cc(Cl)cc(Cl)c1O
active: [17] 0.687 | [26] 0.617 | [42] 0.571 | [66] 0.718
inactive: [1] 0.955 | [2] 0.959 | [3] 0.963 | [4] 0.959 | [5] 0.969 | [6] 0.962 | [7] 0.964 | [8] 0.964 | [9] 0.967 | [10] 0.966 | [11] 0.799 | [12] 0.971 | [13] 0.969 | [14] 0.981 | [15] 0.731 | [16] 0.739 | [18] 0.982 | [19] 0.952 | [20] 0.961 | [21] 0.869 | [22] 0.975 | [23] 0.745 | [24] 0.742 | [25] 0.722 | [27] 0.698 | [28] 0.748 | [29] 0.787 | [30] 0.96 | [31] 0.676 | [32] 0.917 | [33] 0.749 | [34] 0.962 | [35] 0.673 | [36] 0.686 | [37] 0.908 | [38] 0.817 | [39] 0.835 | [40] 0.934 | [41] 0.798 | [43] 0.825 | [44] 0.678 | [45] 0.719 | [46] 0.947 | [47] 0.795 | [48] 0.934 | [49] 0.968 | [50] 0.819 | [51] 0.956 | [52] 0.757 | [53] 0.948 | [54] 0.964 | [55] 0.798 | [56] 0.95 | [57] 0.773 | [58] 0.744 | [59] 0.798 | [60] 0.795 | [61] 0.963 | [62] 0.704 | [63] 0.718 | [64] 0.685 | [65] 0.965 | [67] 0.961 | [68] 0.948 | [69] 0.952 | [70] 0.96 | [71] 0.947

O=S(=O)(NCc1ccc(C(F)(F)F)cc1)c1cc(Br)c(Br)s1
inactive: [1] 0.987 | [2] 0.969 | [3] 0.971 | [4] 0.985 | [5] 0.966 | [6] 0.967 | [7] 0.984 | [8] 0.975 | [9] 0.974 | [10] 0.973 | [11] 0.786 | [12] 0.979 | [13] 0.973 | [14] 0.984 | [15] 0.856 | [16] 0.747 | [17] 0.794 | [18] 0.979 | [19] 0.982 | [20] 0.974 | [21] 0.845 | [22] 0.967 | [23] 0.818 | [24] 0.729 | [25] 0.801 | [27] 0.813 | [29] 0.618 | [30] 0.98 | [31] 0.741 | [32] 0.924 | [33] 0.872 | [34] 0.98 | [35] 0.794 | [36] 0.689 | [38] 0.835 | [40] 0.967 | [41] 0.851 | [43] 0.839 | [44] 0.808 | [45] 0.797 | [46] 0.964 | [47] 0.831 | [48] 0.965 | [49] 0.98 | [50] 0.838 | [51] 0.969 | [52] 0.659 | [53] 0.977 | [54] 0.967 | [55] 0.846 | [56] 0.969 | [57] 0.811 | [58] 0.848 | [59] 0.772 | [60] 0.792 | [61] 0.969 | [62] 0.774 | [63] 0.716 | [64] 0.795 | [65] 0.973 | [67] 0.965 | [68] 0.97 | [69] 0.982 | [70] 0.968 | [71] 0.97
active: [26] 0.645 | [28] 0.607 | [37] 0.791 | [39] 0.714 | [42] 0.721 | [66] 0.728
